Measurements taken from the supplement of paper PMC12350171.
Counter-ions that a name gives are not always drawn. Unmarked numbers belong to inactive results.

Tests used:
Settings in all cases: 20 µM
[1] = system: Salmonella enterica typhimurium; assay: growth AUC normalised to DMSO control (fraction of control); higher = less growth inhibition, active = hit call of the paper
Summary of the method: (§1)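 After two anaerobic passages, pathogens were added at a starting OD578 of 0.01 to pre-reduced mGAM plates holding compound at 20 μM with 1% DMSO; hemin and NAD were supplemented for Haemophilus parainfluenzae. Sealed with breathable membranes, plates were read at OD578 hourly for 24 h, in three biological replicates. The trapezoidal rule, applied up to the exponential-to-stationary transition, gave the growth-curve AUC, which was normalised to DMSO controls on the same plate.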

Shigella flexneri = assay: as above
Summary of the method: as §1

Vibrio cholerae = assay: as above
Summary of the method: as §1

[2] = system: Yersinia pseudotuberculosis; assay: as above
Summary of the method: as §1

P. vulgatus RND KO = assay: growth AUC normalised to DMSO control (median) (fraction of control); higher = less growth inhibition, active = hit call of the paper
Summary of the method: (§2)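 After two overnight anaerobic passages, strains were inoculated at OD578 0.01 into mGAM in 96-well plates containing approved-drug library compounds at 20 μM and 1% DMSO. Growth was followed by reading OD578 hourly for 24 h within an anaerobic incubator. Area under the curve, taken by the trapezoidal rule up to the start of stationary phase, was normalised to same-plate vehicle wells, and the median of three biological replicates is listed.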

P. vulgatus WT = assay: as above
Summary of the method: as §2

[3] = system: S. enterica typhimurium WT; assay: as above
Summary of the method: as §2

[4] = system: S. enterica typhimurium tolC KO; assay: as above
Summary of the method: as §2
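Throughout, for growth AUC normalised to DMSO control (median): active when median AUC fell below 0.1.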

Row | SMILES | growth AUC normalised to DMSO control [1] | growth AUC normalised to DMSO control (Shigella flexneri) | growth AUC normalised to DMSO control (Vibrio cholerae) | growth AUC normalised to DMSO control [2] | growth AUC normalised to DMSO control (P. vulgatus RND KO) | growth AUC normalised to DMSO control (P. vulgatus WT) | growth AUC normalised to DMSO control [3] | growth AUC normalised to DMSO control [4]
1 | CCC[C@@H]1C[C@@H](C(=O)N[C@@H]([C@H]2O[C@H](SC)[C@H](O)[C@@H](O)[C@H]2O)[C@H](C)Cl)N(C)C1 [Clindamycin hydrochloride] | 0.722 (active) | 0.648 (active) | 0.143 (active) | 0.0588 (active) | 0.0135 (active) | 0.0132 (active) | 0.835 | 0.437
2 | CCN(CC)CCNC(=O)c1cc(Br)c(N)cc1OC [Bromopride] | 1.01 | 1.01 | 1.01 | 1 | 1 | 1.01 | 1.01 | 1.01
3 | CCC(=O)O[C@@H](O[P@](=O)(CCCCc1ccccc1)CC(=O)N1C[C@H](C2CCCCC2)C[C@H]1C(=O)O)C(C)C [Fosinopril] | 1 | 1.04 | 1.05 | 1 | 0.998 | 1.02 | 1 | 1.01
4 | O=C1c2ccccc2C(=O)C1c1ccccc1 [Phenindione] | 0.982 | 0.956 | 0.983 | 0.983 | 0.997 | 0.989 | 0.998 | 0.977
5 | CN1CCCN=C1/C=C/c1cccc(O)c1 [Oxantel pamoate] | 1.01 | 1.02 | 1.05 | 1.02 | 1.01 | 0.992 | 1.01 | 1.01
6 | NS(=O)(=O)c1cc(C(=O)O)c(NCc2ccco2)cc1Cl [Furosemide] | 0.996 | 1.01 | 1.01 | 1.01 | 1.05 | 1.06 | 1.02 | 1.02
7 | C[N+]1(C)CCC(OC(=O)C(O)(c2ccccc2)C2CCCC2)C1 (configuration not stated) [Glycopyrrolate bromide] | 1.02 | 1 | 1.01 | 1.01 | 1 | 0.984 | 1 | 0.993
8 | Nc1ccc(/N=N/c2ccccc2)c(N)n1 [Phenazopyridine hydrochloride] | 0.969 | 0.922 | 0.927 | 0.958 | 1.03 | 1.03 | 0.989 | 0.988
9 | CN[C@@H]1[C@H](O)[C@H](NC)[C@H]2O[C@@]3(O)C(=O)C[C@@H](C)O[C@H]3O[C@@H]2[C@H]1O [Spectinomycin dihydrochloride] | 0.896 (active) | 1.01 | 1.02 | 0.933 (active) | 1.01 | 1 | 0.961 | 0.871
10 | Cc1cccc(N(C)C(=S)Oc2ccc3ccccc3c2)c1 [Tolnaftate] | 0.953 | 1.02 | 0.991 | 0.986 | 1 | 1.04 | 1 | 0.981
11 | CC(C)NCC(O)c1ccc(O)c(O)c1 (single isomer, unassigned; (+)) [(+) Isoproterenol-(+)-bitartrate salt] | 1.02 | 1.02 | 1.03 | 0.913 | 1.01 | 1.03 | 1.01 | 0.984
12 | CO/N=C(\C(=O)N[C@@H]1C(=O)N2C(C(=O)O)=C(COC(N)=O)CS[C@H]12)c1ccco1 [Cefuroxime sodium salt] | 0.0484 (active) | 0.0576 (active) | 0.0553 (active) | 0.0424 (active) | 0.011 (active) | 0.0132 (active) | 0.342 | 0.00393 (active)
13 | O=C1CCC(N2C(=O)c3ccccc3C2=O)C(=O)N1 (configuration not stated) [Thalidomide] | 0.994 | 0.971 | 0.996 | 0.988 | 0.999 | 1.01 | 1 | 1
14 | CCC(=O)OCC(=O)[C@@]1(OC(=O)CC)[C@H](C)C[C@H]2[C@H]3[C@H]([C@@H](O)C[C@@]21C)[C@@]1(C)C=CC(=O)C=C1C[C@H]3Cl [Alclometasone dipropionate] | 1 | 0.974 | 0.999 | 1.01 | 1.03 | 1.04 | 1 | 1
15 | COc1cc2nc(N3CCN(C(=O)C4CCCO4)CC3)nc(N)c2cc1OC (configuration not stated) [Terazosin hydrochloride] | 0.998 | 0.96 | 0.989 | 0.989 | 1.03 | 1.04 | 1 | 1.01
16 | CC(C)(O)c1ccccc1CC[C@@H](SCC1(CC(=O)O)CC1)c1cccc(/C=C/c2ccc3ccc(Cl)cc3n2)c1 [Montelukast] | 1.02 | 1.04 | 1.05 | 1.01 | 0.911 | 0.875 | 1 | 1
17 | CCN(CC)CCNC(=O)COc1ccc(OC)cc1 [Mefexamide hydrochloride] | 1 | 0.982 | 0.995 | 1.01 | 0.988 | 0.97 | 1.01 | 0.998
18 | CN(C)CCN1C(=O)c2ccccc2N(C)c2ccccc21 [Dibenzepine hydrochloride] | 0.986 | 0.972 | 0.984 | 0.977 | 0.994 | 0.979 | 0.988 | 0.992
19 | CN(CCCCCCCCCCN(C)C(=O)Oc1cccc([N+](C)(C)C)c1)C(=O)Oc1cccc([N+](C)(C)C)c1 [Demecarium bromide] | 0.99 | 1 | 0.984 | 1.01 | 0.944 | 0.88 | 0.991 | 0.922
20 | CC(C)NC[C@@H](O)COc1ccc(CC(N)=O)cc1 [(R,+) Atenolol] | 1.01 | 1.06 | 1.07 | 1.02 | 1.04 | 1.01 | 1.02 | 0.986
21 | CC1CC(OC(=O)c2ccccc2O)CC(C)(C)C1 (configuration not stated) [Homosalate] | 1 | 0.996 | 1.02 | 1.01 | 0.995 | 1.03 | 1.01 | 0.998
22 | c1ccc2c(c1)CCCC2C1=NCCN1 (configuration not stated) [Tetrahydrozoline hydrochloride] | 0.981 | 0.981 | 0.991 | 0.996 | 0.997 | 1 | 0.996 | 1
23 | Clc1ccccc1C(c1ccccc1)(c1ccccc1)n1ccnc1 [Clotrimazole] | 0.992 | 1.02 | 0.932 | 0.985 | 0.952 | 0.954 | 0.995 | 0.829
24 | CC[C@@H]1C(=O)OC[C@@H]1Cc1cncn1C [Pilocarpine nitrate] | 0.995 | 1 | 0.998 | 1.04 | 0.982 | 0.998 | 1 | 1
25 | CCCCN(CCCC)CCC(O)c1cc2c(Cl)cc(Cl)cc2c2cc(C(F)(F)F)ccc12 (configuration not stated) [Halofantrine hydrochloride] | 0.944 | 1.04 | 1.06 | 1.03 | 1.06 | 1.11 | 1.02 | 1.01
26 | Oc1c(Cl)cc(Cl)c(Cl)c1Cc1c(O)c(Cl)cc(Cl)c1Cl [Hexachlorophene] | 0.941 | 1.04 | 0.0587 (active) | 0.411 (active) | 0.00764 (active) | 0.00869 (active) | 0.972 | 0.00738 (active)
27 | CC[C@H]1OC(=O)[C@H](C)[C@@H](O[C@H]2C[C@@](C)(OC)[C@@H](O)[C@H](C)O2)[C@H](C)[C@@H](O[C@@H]2O[C@H](C)C[C@H](N(C)C)[C@H]2O)[C@](C)(O)C[C@@H](C)C(=O)[C@H](C)[C@@H](O)[C@]1(C)O [Erythromycin] | 0.74 (active) | 0.6 (active) | 0.0246 (active) | 0.767 (active) | 0.0145 (active) | 0.00909 (active) | 0.811 | 0.00339 (active)
28 | O=C1NCC2(CCN(CCc3ccccc3)CC2)O1 [Fenspiride hydrochloride] | 0.967 | 0.947 | 0.994 | 0.971 | 0.988 | 0.974 | 1 | 0.993
29 | CC(CN(C)C)CN1c2ccccc2CCc2ccccc21 (configuration not stated) [Trimipramine maleate salt] | 1 | 1.05 | 1.07 | 1.01 | 1.06 | 1.03 | 1.02 | 0.963
